Measurements taken from PubChem BioAssay (Tox21).
Records with an inconclusive call do not appear. Active and inactive are the calls of the source. Unless noted, calls come from the whole dose curve; as a rule, active = well fitted curve in the direction sought with a large enough effect in the repeat runs; inconclusive = weak or mixed curves; inactive = no such curve, though single readings can be large; an effect the other way counts as inactive or inconclusive.

Experiments:
[1] = qHTS assay to identify small molecule antagonists of the glucocorticoid receptor (GR) signaling pathway - cell viability counter screen (AID 720693); note: nearly all actives have a fitted effect of over 55% in size
[2] = qHTS assay for identifying genotoxic compounds that show differential cytotoxicity against isogenic chicken DT40 cell lines with known DNA damage response pathways - wild type cell line (AID 743012); note: nearly all actives have a fitted effect of over 60% in size
How it was run: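 300 wt DT40 cells/well; cpd (DMSO) pintool-transferred after ~0.5 h at 37 C/5% CO2; 40 h incubation; CellTiter-Glo added, 30 min RT; luminescence read.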

[3] = qHTS assay for identifying genotoxic compounds that show differential cytotoxicity against isogenic chicken DT40 cell lines with known DNA damage response pathways - Rad54/Ku70 mutant cell line (AID 743015); note: nearly all actives have a fitted effect of over 60% in size
[4] = qHTS assay to identify small molecule antagonists of the androgen receptor (AR) signaling pathway - cell viability counter screen (AID 743033; note: nearly all actives have a fitted effect of over 45% in size)
[5] = qHTS assay to identify small molecule antagonists of the androgen receptor (AR) signaling pathway using the MDA cell line - cell viability counter screen (AID 743041; note: nearly all actives have a fitted effect of over 45% in size)
How it was run: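 Viability read by CellTiter-Fluor fluorescence in the same wells as the antagonist screen, added after 15.5 h of a 16 h, 37C exposure. Human breast carcinoma MDA-kb2 AR-luc cells, compounds co-dosed with agonist R1881.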

[6] = qHTS assay to identify small molecule antagonists of the thyroid receptor (TR) signaling pathway - cell viability counter screen (AID 743064); note: nearly all actives have a fitted effect of over 50% in size
How it was run: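 GH3.TRE-Luc cells, 4 h pre-plating; cpd + T3 1 nM final; 37 °C 23.5 h; CellTiter-Fluor 30 min; fluorescence read.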

[7] = qHTS assay to identify small molecule antagonists of the thyroid receptor (TR) signaling pathway (AID 743065); note: series mostly up to about 70 µM; nearly all actives have a fitted effect of over 55% in size
How it was run: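 Antagonism measured as loss of luciferase signal in GH3 cells stably carrying a TRE-luciferase reporter, co-treated with compound and T3 (1 nM final) for 23.5 h at 37 C. Viability was read in the same well by CellTiter-Fluor.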

[8] = system: thyroid hormone receptor (rat, GH3 cells); assay: qHTS assay to identify small molecule agonists of the thyroid receptor (TR) signaling pathway (AID 743066; calls by dose curve)
[9] = target: Estrogen receptor (Homo sapiens) (UniProt P03372); assay: qHTS assay to identify small molecule antagonists of the estrogen receptor alpha (ER-alpha) signaling pathway (AID 743069; active = well fitted curve in the direction sought with a large enough effect in the signal ratio in the repeat runs, not every such curve was filed as active; the % refers to the signal ratio)
How it was run: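 Antagonist mode: compounds in DMSO were co-added with 17beta-estradiol to ER-alpha-bla HEK293 cells (2% charcoal-stripped serum) and left 18 h at 37C. Reporter inhibition was measured as FRET fluorescence after 2 h LiveBLAzer substrate at room temperature.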

[10] = qHTS assay to identify small molecule antagonists of the estrogen receptor alpha (ER-alpha) signaling pathway - cell viability counter screen (AID 743074; calls by dose curve;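 note: HEK293 cells carrying ER-alpha-UAS-bla reporter stimulated with 17beta-estradiol; nearly all actives have a fitted effect of over 45% in size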)
[11] = target: Estrogen receptor (Homo sapiens) (UniProt P03372); assay: qHTS assay to identify small molecule agonists of the estrogen receptor alpha (ER-alpha) signaling pathway (AID 743075; calls by dose curve;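 note: HEK293 GripTite cells with ER-alpha and UAS-driven beta-lactamase reporter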)
[12] = target: Estrogen receptor (Homo sapiens) (UniProt P03372); assay: qHTS assay to identify small molecule agonists of the estrogen receptor alpha (ER-alpha) signaling pathway using the BG1 cell line (AID 743079); note: nearly all actives have a fitted effect of over 20% in size
[13] = qHTS assay to identify small molecule antagonists of the estrogen receptor alpha (ER-alpha) signaling pathway using the BG1 cell line (AID 743080; calls by dose curve;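 note: BG1 cells stimulated with 17beta-estradiol alongside compound; series mostly up to about 70 µM; nearly all actives have a fitted effect of over 25% in size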)
How it was run: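 Quantitative HTS on the Tox21 10K library: BG1 cells with endogenous ER-alpha and ERE-luciferase reporter, 17beta-estradiol stimulation, 21.5 h compound exposure, luminescence endpoint with parallel fluorescence cytotoxicity counter-read.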

[14] = qHTS assay to identify small molecule antagonists of the estrogen receptor alpha (ER-alpha) signaling pathway using the BG1 cell line - cell viability counter screen (AID 743081);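 note: compound given together with 17beta-estradiol as the ER stimulus; series mostly up to about 70 µM; nearly all actives have a fitted effect of over 45% in size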
Aromatase (Homo sapiens) = Aromatase (Homo sapiens) (UniProt P11511); assay: qHTS assay to identify aromatase inhibitors (AID 743083); note: series mostly up to about 70 µM; nearly all actives have a fitted effect of over 55% in size
[15] = qHTS assay for identifying genotoxic compounds that show differential cytotoxicity against isogenic chicken DT40 cell lines with known DNA damage response pathways - Rev3 mutant cell line (AID 743014); note: nearly all actives have a fitted effect of over 55% in size
[16] = target: Androgen receptor (Homo sapiens) (UniProt P10275); assay: qHTS assay to identify small molecule antagonists of the androgen receptor (AR) signaling pathway (AID 743035; active = well fitted inhibition curve with a large enough effect in the signal ratio in the repeat runs, not every such curve was filed as active; the % refers to the signal ratio)
How it was run: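 In this cell-based reporter screen, compounds were tested in concentration series against R1881-activated HEK293 cells expressing beta-lactamase under UAS control; after 16 h at 37C, FRET substrate was added and fluorescence read 2 h later.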

[17] = target: Androgen receptor (Homo sapiens) (UniProt P10275); assay: qHTS assay to identify small molecule agonists of the androgen receptor (AR) signaling pathway (AID 743036; active = well fitted activation curve with a large enough effect in the signal ratio in the repeat runs, with a control signal flat, not every such curve was filed as active; the % refers to the signal ratio)
How it was run: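 AR-bla HEK293 cells, 2,000/well; 4 h preincubation 37C/5% CO2; compound (DMSO) 16 h at 37C; LiveBLAzer B/G FRET substrate 2 h RT; fluorescence intensity read-out.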

[18] = target: Androgen receptor (Homo sapiens) (UniProt P10275); assay: qHTS assay to identify small molecule agonists of the androgen receptor (AR) signaling pathway using the MDA cell line (AID 743040; note: nearly all actives have a fitted effect of over 20% in size)
How it was run: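 Luciferase agonist assay: 16 h compound exposure at 37C without CO2 in MDA-kb2 AR-luc cells, whose MMTV promoter responds to both AR and GR. Luminescence measured after 30 min room-temperature incubation with ONE-Glo.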

[19] = target: Androgen receptor (Homo sapiens) (UniProt P10275); assay: qHTS assay to identify small molecule antagonists of the androgen receptor (AR) signaling pathway using the MDA cell line (AID 743042; note: nearly all actives have a fitted effect of over 55% in size)
How it was run: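 Antagonist mode: compounds plus R1881 agonist added to MDA-kb2 AR-luc cells, incubated 16 h at 37C. Luciferase reporter luminescence quantified, with multiplexed CellTiter-Fluor readout for cell viability.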

Measured: Potency

Chain of Androgen receptor (Homo sapiens) (P10275 whole entry, looked up): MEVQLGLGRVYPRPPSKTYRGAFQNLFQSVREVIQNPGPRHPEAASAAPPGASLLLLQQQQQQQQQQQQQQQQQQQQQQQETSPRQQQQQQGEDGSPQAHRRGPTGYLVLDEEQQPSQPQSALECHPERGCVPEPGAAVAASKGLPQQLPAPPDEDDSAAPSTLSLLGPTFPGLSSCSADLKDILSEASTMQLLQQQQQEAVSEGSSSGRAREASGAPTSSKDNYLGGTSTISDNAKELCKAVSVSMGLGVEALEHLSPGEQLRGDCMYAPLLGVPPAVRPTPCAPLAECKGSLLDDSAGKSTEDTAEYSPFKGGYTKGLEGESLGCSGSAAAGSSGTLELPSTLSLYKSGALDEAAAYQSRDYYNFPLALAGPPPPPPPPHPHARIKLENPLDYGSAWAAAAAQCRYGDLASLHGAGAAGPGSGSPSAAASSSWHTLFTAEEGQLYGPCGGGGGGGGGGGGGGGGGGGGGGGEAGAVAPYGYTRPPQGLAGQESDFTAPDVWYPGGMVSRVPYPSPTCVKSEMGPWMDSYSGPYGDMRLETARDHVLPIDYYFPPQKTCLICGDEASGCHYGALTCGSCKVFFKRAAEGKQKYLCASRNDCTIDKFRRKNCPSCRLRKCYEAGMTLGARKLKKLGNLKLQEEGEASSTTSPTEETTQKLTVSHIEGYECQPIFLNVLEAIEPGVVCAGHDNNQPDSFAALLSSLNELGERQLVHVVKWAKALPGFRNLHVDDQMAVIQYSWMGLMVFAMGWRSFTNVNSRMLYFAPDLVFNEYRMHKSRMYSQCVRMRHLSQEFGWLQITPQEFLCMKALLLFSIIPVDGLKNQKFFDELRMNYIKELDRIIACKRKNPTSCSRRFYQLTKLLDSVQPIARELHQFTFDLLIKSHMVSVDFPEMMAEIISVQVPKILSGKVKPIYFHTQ
Chain of Aromatase (Homo sapiens) (P11511 whole entry, looked up): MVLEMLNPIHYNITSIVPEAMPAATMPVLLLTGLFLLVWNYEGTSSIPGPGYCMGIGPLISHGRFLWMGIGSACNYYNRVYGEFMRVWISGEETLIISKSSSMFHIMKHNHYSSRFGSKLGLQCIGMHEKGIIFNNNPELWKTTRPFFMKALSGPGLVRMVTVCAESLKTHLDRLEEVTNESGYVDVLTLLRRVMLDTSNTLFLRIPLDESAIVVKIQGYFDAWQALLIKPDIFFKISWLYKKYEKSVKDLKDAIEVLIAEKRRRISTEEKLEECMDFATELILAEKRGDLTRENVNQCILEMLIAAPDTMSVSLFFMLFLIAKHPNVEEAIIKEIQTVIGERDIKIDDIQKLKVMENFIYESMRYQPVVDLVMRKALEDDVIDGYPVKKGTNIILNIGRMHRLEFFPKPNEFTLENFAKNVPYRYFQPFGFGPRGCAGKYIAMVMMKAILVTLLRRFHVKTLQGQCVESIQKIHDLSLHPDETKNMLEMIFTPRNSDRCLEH
Chain of Estrogen receptor (Homo sapiens) (P03372 whole entry, looked up): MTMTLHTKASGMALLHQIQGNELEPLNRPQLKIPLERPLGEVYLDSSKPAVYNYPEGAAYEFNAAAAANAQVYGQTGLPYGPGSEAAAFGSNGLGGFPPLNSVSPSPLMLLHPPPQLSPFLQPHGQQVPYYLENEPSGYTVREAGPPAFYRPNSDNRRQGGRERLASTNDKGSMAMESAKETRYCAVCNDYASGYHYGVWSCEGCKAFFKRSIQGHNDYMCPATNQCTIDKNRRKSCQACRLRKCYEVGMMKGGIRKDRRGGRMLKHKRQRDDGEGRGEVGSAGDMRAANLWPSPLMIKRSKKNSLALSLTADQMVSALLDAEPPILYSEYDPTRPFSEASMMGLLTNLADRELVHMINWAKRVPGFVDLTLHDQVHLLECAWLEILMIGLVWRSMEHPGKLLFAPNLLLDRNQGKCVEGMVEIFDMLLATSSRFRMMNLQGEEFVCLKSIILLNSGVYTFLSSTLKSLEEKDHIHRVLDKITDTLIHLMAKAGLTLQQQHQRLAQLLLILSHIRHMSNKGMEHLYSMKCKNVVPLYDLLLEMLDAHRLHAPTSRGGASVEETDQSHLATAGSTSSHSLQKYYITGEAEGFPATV

CC(C)(C)NCCO
not listed: [15] | [16] | [17] | [18] | [19]
inactive: all other assays above

CCCCCCCCOC(C)=O
not listed: [6] | [15] | [16] | [17] | [18] | [19]
inactive: all other assays above

CN[C@@H]1[C@H](O)[C@H](NC)[C@H]2O[C@@]3(O)C(=O)C[C@@H](C)O[C@H]3O[C@@H]2[C@H]1O
not listed: [3] | [4] | [5] | [14]
inactive: all other assays above
